The whole screen tested about 5,500 compounds, of which about 2,000 (36%) were called active. Another 18% or so got no clear call; they are omitted. Cut-off read from the data, not from the text of the source: active = normalized growth mostly below about 0.91 (no sharp cut-off); inconclusive = no clear call, values can overlap the other calls; inactive = mostly above about 0.92. The list shows a part of the results.
Assay: chemical genetic growth profiling, strain panel (AID 1159580);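 note: tested at 20 µM; growth read once vehicle control cultures reached saturation at 30 °C; 1 = growth at the plate median or of vehicle wells; lower values mean less growth of the strain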
Settings: S. cerevisiae deletion strains, growth OD

Measured: normalized growth

O=C(CC(=O)c1ccccc1)c1ccccc1
active: locus YAL021C, strain ccr4, active compounds read low 0.0705 | locus YAL026C, strain drs2, active compounds read low 0.175 | locus YAL030W, strain snc1, active compounds read low 0.318 | locus YBL061C, strain skt5, active compounds read low 0.12 | locus YBR009C, strain hhf1, active compounds read low 0.194 | locus YBR023C, strain chs3, active compounds read low 0.211 | locus YBR171W, strain sec66, active compounds read low 0.735 | locus YBR231C, strain swc5, active compounds read low 0.177 | locus YBR279W, strain paf1, active compounds read low 0.453 | locus YCL011C, strain gbp2, active compounds read low 0.3 | locus YCL016C, strain dcc1, active compounds read low 0.43 | locus YCL069W, strain vba3, active compounds read low 0.362 | locus YCR088W, strain abp1, active compounds read low 0.462 | locus YDL005C, strain med2, active compounds read low 0.596 | locus YDL040C, strain nat1, active compounds read low 0.698 | locus YDR001C, strain nth1, active compounds read low 0.639 | locus YDR069C, strain doa4, active compounds read low 0.0695 | locus YDR137W, strain rgp1, active compounds read low 0.135 | locus YDR159W, strain sac3, active compounds read low 0.541 | locus YDR195W, strain ref2 0.516 | locus YDR297W, strain sur2, active compounds read low 0.192 | locus YDR334W, strain swr1, active compounds read low 0.152 | locus YDR335W, strain msn5, active compounds read low 0.227 | locus YDR392W, strain spt3, active compounds read low 0.396 | locus YEL003W, strain gim4, active compounds read low 0.379 | locus YEL037C, strain rad23, active compounds read low 0.342 | locus YEL061C, strain CIN8 (second series), active compounds read low 0.437 | locus YER015W, strain faa2, active compounds read low 0.122 | locus YER016W, strain bim1, active compounds read low 0.544 | locus YER111C, strain swi4, active compounds read low 0.204 | locus YER155C, strain BEM2 (second series), active compounds read low 0.381 | locus YFR010W, strain ubp6, active compounds read low 0.171 | locus YGL167C, strain pmr1, active compounds read low 0.166 | locus YGL173C, strain kem1, active compounds read low 0.119 | locus YGL227W, strain vid30, active compounds read low 0.725 | locus YGL240W, strain doc1, active compounds read low 0.457 | locus YGL253W, strain hxk2, active compounds read low 0.147 | locus YHR013C, strain ard1, active compounds read low 0.14 | locus YHR027C, strain rpn1, active compounds read low 0.0797 | locus YHR030C, strain SLT2, active compounds read low 0.515 | locus YHR079C, strain IRE1, active compounds read low 0.468 | locus YHR142W, strain chs7, active compounds read low 0.171 | locus YJL092W, strain hpr5, active compounds read low 0.432 | locus YJL095W, strain BCK1 (second series), active compounds read low 0.108 | locus YJL095W, strain BCK1, active compounds read low 0.524 | locus YJL115W, strain asf1, active compounds read low 0.546 | locus YJL129C, strain trk1, active compounds read low 0.596 | locus YJL154C, strain vps35, active compounds read low 0.237 | locus YJL164C, strain tpk1, active compounds read low 0.154 | locus YJL166W, strain qcr8, active compounds read low 0.16 | locus YJR066W, strain TOR1, active compounds read low 0.565 | locus YKL160W, strain elf1, active compounds read low 0.578 | locus YKR026C, strain gcn3, active compounds read low 0.685 | locus YKR091W, strain srl3, active compounds read low 0.527 | locus YLL001W, strain dnm1, active compounds read low 0.363 | locus YLL026W, active compounds read low 0.373 | locus YLL041C, strain sdh2, active compounds read low 0.328 | locus YLR027C, strain aat2, active compounds read low 0.261 | locus YLR113W, strain HOG1, active compounds read low 0.348 | locus YLR221C, strain rsa3, active compounds read low 0.284 | locus YLR258W, strain gsy2, active compounds read low 0.234 | locus YLR262C, strain YPT6 (second series), active compounds read low 0.101 | locus YLR320W, strain mms22, active compounds read low 0.207 | locus YLR342W, strain FKS1, active compounds read low 0.344 | locus YLR357W, strain rsc2, active compounds read low 0.471 | locus YLR370C, strain arc18, active compounds read low 0.147 | locus YLR384C, strain iki3, active compounds read low 0.437 | locus YML120C, strain ndi1, active compounds read low 0.498 | locus YMR058W, strain fet3, active compounds read low 0.0728 | locus YMR125W, strain sto1, active compounds read low 0.82 | locus YMR129W, active compounds read low 0.393 | locus YMR205C, strain PFK2, active compounds read low 0.242 | locus YMR231W, strain pep5, active compounds read low 0.0832 | locus YNL071W, strain lat1, active compounds read low 0.351 | locus YNL183C, strain NPR1, active compounds read low 0.517 | locus YNL209W, strain ssb2, active compounds read low 0.0845 | locus YNL248C, strain rpa49, active compounds read low 0.552 | locus YNL322C, strain KRE1 (second series), active compounds read low 0.619 | locus YNR049C, strain mso1, active compounds read low 0.434 | locus YOR001W, strain rrp6, active compounds read low 0.45 | locus YOR070C, strain gyp1, active compounds read low 0.575 | locus YOR080W, strain dia2, active compounds read low 0.127 | locus YOR083W, strain WHI5, active compounds read low 0.186 | locus YOR106W, strain vam3, active compounds read low 0.0633 | locus YOR231W, strain MKK1, active compounds read low 0.497 | locus YOR265W, strain rbl2, active compounds read low 0.179 | locus YOR270C, strain vph1, active compounds read low 0.105 | locus YOR290C, strain snf2, active compounds read low 0.391 | locus YPL051W, strain arl3, active compounds read low 0.102 | locus YPL078C, strain atp4, active compounds read low 0.414 | locus YPL106C, strain sse1, active compounds read low 0.416 | locus YPL240C, strain hsp82, active compounds read low 0.4 | locus YPL256C, strain CLN2, active compounds read low 0.57
